# According to paper PMC8384837, “Expanding the binding specificity for RNA recognition by a PUF domain”:
# Experiments:
# Assay in all cases: yeast three-hybrid, YBZ-1, SC-Leu-His + 0.5 mM 3-AT, 4 days
# Conditions in all cases: tags: N-Gal4 AD-HA kept; label: inside an RPR1-promoter hybrid RNA with tandem MS2 sites; ssRNA
# PUM1 PUF domain R5-HRG = PUM1 PUF domain R5-HRG (Homo sapiens, UniProt Q14671 828-1176, C1007H;Q1011G)
# Procedure, shortened: (§1)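 Each repeat of the Pumilio-1 PUF domain was randomized at its three base-contacting residues, and these libraries were co-expressed from a centromeric plasmid with matching RNA elements in strain YBZ-1. After four days on SC-Leu (input) or SC-Leu-His + 0.5 mM 3-AT (selection), the repeat regions were PCR-amplified and Illumina-sequenced. The interaction score compares variant frequency between input and selection as a log change, computed in log2 with a pseudocount of 1 for absent variants.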
# PUM1 PUF domain R7-LHG = PUM1 PUF domain R7-LHG (Homo sapiens, UniProt Q14671 828-1176, S1079L;N1080H;E1083G)
# Procedure, shortened: as §1
# PUM1 PUF domain R8-RYA = PUM1 PUF domain R8-RYA (Homo sapiens, UniProt Q14671 828-1176, N1122R;Q1126A)
# Procedure, shortened: as §1
# PUM1 PUF domain R6-SWR = biological target: T1, PUM1 PUF domain R6-SWR (Homo sapiens, UniProt Q14671 828-1176, N1043S;Y1044W;Q1047R)
# T1 sequence: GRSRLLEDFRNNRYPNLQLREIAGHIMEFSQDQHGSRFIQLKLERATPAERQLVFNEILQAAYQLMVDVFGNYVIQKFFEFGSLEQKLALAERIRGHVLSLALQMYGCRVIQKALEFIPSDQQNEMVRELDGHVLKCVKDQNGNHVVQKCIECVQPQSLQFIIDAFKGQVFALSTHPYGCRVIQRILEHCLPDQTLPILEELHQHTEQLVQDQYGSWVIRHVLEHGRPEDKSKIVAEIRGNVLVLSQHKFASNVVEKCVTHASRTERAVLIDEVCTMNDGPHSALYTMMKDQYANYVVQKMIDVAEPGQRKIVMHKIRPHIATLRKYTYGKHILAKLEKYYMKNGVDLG
# Procedure, shortened: as §1
# PUM1 PUF domain R5-EHR = PUM1 PUF domain R5-EHR (Homo sapiens, UniProt Q14671 828-1176, C1007E;R1008H;Q1011R)
# Procedure, shortened: as §1
# PUM1 PUF domain R4-ALS = PUM1 PUF domain R4-ALS (Homo sapiens, UniProt Q14671 828-1176, N971A;H972L;Q975S)
# Procedure, shortened: as §1
# PUM1 PUF domain R3-CPT = PUM1 PUF domain R3-CPT (Homo sapiens, UniProt Q14671 828-1176, R936P;Q939T)
# Procedure, shortened: as §1
# PUM1 PUF domain R3-CRP = PUM1 PUF domain R3-CRP (Homo sapiens, UniProt Q14671 828-1176, Q939P)
# Procedure, shortened: as §1
# PUM1 PUF domain R3-LRT = PUM1 PUF domain R3-LRT (Homo sapiens, UniProt Q14671 828-1176, C935L;Q939T)
# Procedure, shortened: as §1
# PUM1 PUF domain R3-GFP = PUM1 PUF domain R3-GFP (Homo sapiens, UniProt Q14671 828-1176, C935G;R936F;Q939P)
# Procedure, shortened: as §1
sequence,measurement,setting,value
GGCUAGAACUAGUGGAUCCCCCGGCGCCCGGCGGCUCGAGCCCGGGUAAGUGUUAAUAGUCUGCAUGCCGCCGGGCGCCAUGCCUGCAGGUCGACUCUAGAAAACAUG,binding signal,PUM1 PUF domain R5-HRG,3.89 log2 enrichment (interaction score)
GGCUAGAACUAGUGGAUCCCCCGGCGCCCGGCGGCUCGAGCCCGGGUAAGUCUAAAUAGUCUGCAUGCCGCCGGGCGCCAUGCCUGCAGGUCGACUCUAGAAAACAUG,binding signal,PUM1 PUF domain R7-LHG,3.19 log2 enrichment (interaction score)
GGCUAGAACUAGUGGAUCCCCCGGCGCCCGGCGGCUCGAGCCCGGGUAAGUGUCAAUAGUCUGCAUGCCGCCGGGCGCCAUGCCUGCAGGUCGACUCUAGAAAACAUG,binding signal,PUM1 PUF domain R5-HRG,1.78 log2 enrichment (interaction score)
GGCUAGAACUAGUGGAUCCCCCGGCGCCCGGCGGCUCGAGCCCGGGUAAGCGUAAAUAGUCUGCAUGCCGCCGGGCGCCAUGCCUGCAGGUCGACUCUAGAAAACAUG,binding signal,PUM1 PUF domain R8-RYA,6.7 log2 enrichment (interaction score)
GGCUAGAACUAGUGGAUCCCCCGGCGCCCGGCGGCUCGAGCCCGGGUAAGUGCAAAUAGUCUGCAUGCCGCCGGGCGCCAUGCCUGCAGGUCGACUCUAGAAAACAUG,binding signal,PUM1 PUF domain R6-SWR,7.3 log2 enrichment (interaction score)
GGCUAGAACUAGUGGAUCCCCCGGCGCCCGGCGGCUCGAGCCCGGGUAAGUGUAAAUAGUCUGCAUGCCGCCGGGCGCCAUGCCUGCAGGUCGACUCUAGAAAACAUG,binding signal,PUM1 PUF domain R5-EHR,3.38 log2 enrichment (interaction score)
same,binding signal,PUM1 PUF domain R4-ALS,4.11 log2 enrichment (interaction score)
same,binding signal,PUM1 PUF domain R5-HRG,0.26 log2 enrichment (interaction score)
same,binding signal,PUM1 PUF domain R3-CPT,2.54 log2 enrichment (interaction score)
same,binding signal,PUM1 PUF domain R3-CRP,4.84 log2 enrichment (interaction score)
same,binding signal,PUM1 PUF domain R6-SWR,8.07 log2 enrichment (interaction score)
GGCUAGAACUAGUGGAUCCCCCGGCGCCCGGCGGCUCGAGCCCGGGUAAGUUUAAAUAGUCUGCAUGCCGCCGGGCGCCAUGCCUGCAGGUCGACUCUAGAAAACAUG,binding signal,PUM1 PUF domain R7-LHG,4.5 log2 enrichment (interaction score)
GGCUAGAACUAGUGGAUCCCCCGGCGCCCGGCGGCUCGAGCCCGGGUAAGUGUAAGUAGUCUGCAUGCCGCCGGGCGCCAUGCCUGCAGGUCGACUCUAGAAAACAUG,binding signal,PUM1 PUF domain R3-LRT,4.37 log2 enrichment (interaction score)
same,binding signal,PUM1 PUF domain R3-CRP,1.62 log2 enrichment (interaction score)
GGCUAGAACUAGUGGAUCCCCCGGCGCCCGGCGGCUCGAGCCCGGGUAAGUGUAAUUAGUCUGCAUGCCGCCGGGCGCCAUGCCUGCAGGUCGACUCUAGAAAACAUG,binding signal,PUM1 PUF domain R3-LRT,1.36 log2 enrichment (interaction score)
same,binding signal,PUM1 PUF domain R3-GFP,4.82 log2 enrichment (interaction score)
same,binding signal,PUM1 PUF domain R3-CPT,1.02 log2 enrichment (interaction score)
same,binding signal,PUM1 PUF domain R3-CRP,1.1 log2 enrichment (interaction score)
